Laboratory results taken from PubChem BioAssay (Tox21).
“And” between values parts separate entries of the source, which are not always exact repeats. Equal entries are not always repeated. Results filed as inconclusive are left out. Entries that show only a call come without a potency. A structure can be active in one record and inactive in another. The source made the active and inactive calls. Unless noted, calls follow the shape of the full dose curve.

experiment: qHTS assay to identify small molecule agonists of the hypoxia (HIF-1) signaling pathway (AID 1224846; active = well fitted activation curve with a large enough effect in the signal ratio in the repeat runs, not every such curve was filed as active; the % refers to the signal ratio); conditions: HRE-bla ME-180 cells, beta-lactamase ratio, 17 h; series mostly up to 76.8 µM; activation: at the top concentration
Outline: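 ME-180 HRE-bla reporter cells; compounds in DMSO, 17 h at 37C; read-out beta-lactamase via CCF4-AM FRET.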

Compound | outcome
OCC(O)CCl (centres undefined) | inactive
CNCC(O)c1ccc(O)cc1 (centres undefined) | inactive
Cl[C@H]1OCCO[C@@H]1Cl | inactive
O=C(O)CCCc1ccc(N(CCCl)CCCl)cc1 | inactive
N#CN=C(N)N | inactive
N#Cc1cccc(C#N)c1 | inactive
COC(C)(C)CCCC(C)C/C=C/C(C)=C/C(=O)OC(C)C (centres undefined) | inactive
Nc1cccc(Cl)c1 | inactive
Cc1cc(O)ccc1Cl | inactive
C=CCN=C=S | inactive
Cc1ccc(O)c(C)c1 | inactive
CSc1nnc(C(C)(C)C)c(=O)n1N | inactive
Cc1cc(Cl)ccc1OC(C)C(=O)O (centres undefined) | inactive
O=[N+]([O-])c1ccc(Cl)c(Cl)c1 | inactive
FC(F)(F)c1ccc(Cl)cc1 | inactive
CNC(=O)Oc1cccc2ccccc12 | inactive
Sc1ccccc1 | inactive
CNC(=O)O/N=C/C(C)(C)S(C)=O (centres undefined) | inactive
CCNc1nc(Cl)nc(NC(C)C)n1 | inactive
O=[N+]([O-])c1cc([As](=O)(O)O)ccc1O | inactive
O=C(O)Cc1ccccc1 | inactive
CN(C)C(=O)Nc1cccc(C(F)(F)F)c1 | inactive
CNC(=O)O/N=C/C(C)(C)SC | inactive
CC(C)CCCCCCOC(=O)c1ccccc1C(=O)OCCCCCCC(C)C | inactive
C=CC#N | inactive
CN(C)NC(=O)CCC(=O)O | inactive

experiment: qHTS assay to identify small molecule agonists of H2AX - cell viability counter screen (AID 1224847); conditions: CHO-K1 viability, CellTiter-Glo luminescence, 3 h; series mostly up to 154 µM; activity change, negative = cytotoxicity: at the top concentration; also: nearly all actives have a fitted effect of over 30% in size; also: potency is read from the fitted curve at half-maximal effect;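 as to activity change, negative = cytotoxicity: wild-type CHO-K1 cells; top concentration of the series differs between compounds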
Outline: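 For this counter screen, overnight-attached CHO-K1 cells received test compounds (15 concentrations, 0.76% DMSO final); 3 hr later at 37C, CellTiter-Glo reagent was added and luminescence recorded after 30 min at room temperature.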

Compound | Potency | activity change, negative = cytotoxicity
OCC(O)CCl (centres undefined) | inactive | –
CNCC(O)c1ccc(O)cc1 (centres undefined) | inactive | –
Cl[C@H]1OCCO[C@@H]1Cl | inactive | –
O=C(O)CCCc1ccc(N(CCCl)CCCl)cc1 | inactive | –
N#CN=C(N)N | inactive | –
N#Cc1cccc(C#N)c1 | inactive | –
COC(C)(C)CCCC(C)C/C=C/C(C)=C/C(=O)OC(C)C (centres undefined) | – | 0.492% [at 70.9 µM] (inactive)
Nc1cccc(Cl)c1 | inactive | –
Clc1cnc(Oc2ccc(Oc3ncc(Cl)cc3Cl)cc2)c(Cl)c1 | – | 0.279% [at 70.9 µM] (inactive)
Cc1cc(O)ccc1Cl | inactive | –
C=CCN=C=S | inactive | –
Cc1ccc(O)c(C)c1 | inactive | –
CSc1nnc(C(C)(C)C)c(=O)n1N | inactive | –
Cc1cc(Cl)ccc1OC(C)C(=O)O (centres undefined) | inactive | –
O=[N+]([O-])c1ccc(Cl)c(Cl)c1 | inactive | –
FC(F)(F)c1ccc(Cl)cc1 | inactive | –
CNC(=O)Oc1cccc2ccccc12 | inactive | –
Sc1ccccc1 | inactive | –
CNC(=O)O/N=C/C(C)(C)S(C)=O (centres undefined) | inactive | –
CCNc1nc(Cl)nc(NC(C)C)n1 | inactive | –
O=[N+]([O-])c1cc([As](=O)(O)O)ccc1O | inactive | –
O=C(O)Cc1ccccc1 | inactive | –
CN(C)C(=O)Nc1cccc(C(F)(F)F)c1 | inactive | –
CC(C)c1cccc(C(C)C)c1O | 50.5 µM (active) and inactive | –
CNC(=O)O/N=C/C(C)(C)SC | inactive | –
CC(C)CCCCCCOC(=O)c1ccccc1C(=O)OCCCCCCC(C)C | inactive | –
C=CC#N | inactive | –
O=C(O)C1C(C(=O)O)C2(Cl)C(Cl)=C(Cl)C1(Cl)C2(Cl)Cl (centres undefined) | inactive | –
Cc1cccc(N)c1 | inactive | –
CN(C)NC(=O)CCC(=O)O | inactive | –

experiment: qHTS assay to identify small molecule antagonists of the estrogen related receptor (ERR) signaling pathway from Tox21 library (AID 1224848; active = well fitted inhibition curve with a large enough effect in the repeat runs; also: nearly all actives have a fitted effect of over 50% in size); conditions: ERR reporter cell line, luciferase antagonist mode, 18 h; series mostly up to 92.4 µM; activity, negative = inhibition: at the top concentration
Outline: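 First, 2,000 ERR cells per well were plated and held 6 h at 37 C/5% CO2. Next, compounds in DMSO were pinned in and left 18 h at 37 C. Finally, ONE-Glo was added and luminescence read after 30 min at room temperature.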

Compound | Potency
CNCC(O)c1ccc(O)cc1 (centres undefined) | inactive
Cl[C@H]1OCCO[C@@H]1Cl | inactive
COC(C)(C)CCCC(C)C/C=C/C(C)=C/C(=O)OC(C)C (centres undefined) | inactive
Nc1cccc(Cl)c1 | inactive
Cc1cc(O)ccc1Cl | inactive
C=CCN=C=S | inactive
Cc1ccc(O)c(C)c1 | inactive
O=[N+]([O-])c1ccc(Cl)c(Cl)c1 | inactive
CCNc1nc(Cl)nc(NC(C)C)n1 | inactive
O=[N+]([O-])c1cc([As](=O)(O)O)ccc1O | inactive
O=C(O)Cc1ccccc1 | inactive
CC(C)c1cccc(C(C)C)c1O | inactive
CNC(=O)O/N=C/C(C)(C)SC | inactive
C=CC#N | inactive
Cc1cccc(N)c1 | inactive
CN(C)NC(=O)CCC(=O)O | inactive

experiment: qHTS assay to identify small molecule agonists of the estrogen related receptor (ERR) signaling pathway from Tox21 library (AID 1224849); conditions: ERR reporter cell line, ONE-Glo luciferase, 18 h; at 42.5 µM (top of the series); also: nearly all actives have a fitted effect of over 15% in size
Outline: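 Luciferase activity in ERR pathway reporter cells served as the agonist readout; exposure lasted 18 h at 37 C, with ONE-Glo detection after 30 min at room temperature.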

Compound | activity change, positive = activation
CNCC(O)c1ccc(O)cc1 (centres undefined) | 12.7% (inactive)
COC(C)(C)CCCC(C)C/C=C/C(C)=C/C(=O)OC(C)C (centres undefined) | 0.0177% (inactive)
Cc1cc(O)ccc1Cl | 6.83% (inactive)
O=[N+]([O-])c1cc([As](=O)(O)O)ccc1O | -1.93% (inactive)
O=C(O)Cc1ccccc1 | -0.0869% (inactive)
CC(C)c1cccc(C(C)C)c1O | -0.995% (inactive)

same assay, conditions: ERR reporter cell line, ONE-Glo luciferase, 18 h; at 92.4 µM (top of the series)

Compound | activity change, positive = activation
CNCC(O)c1ccc(O)cc1 (centres undefined) | 2.21% (inactive)
Cl[C@H]1OCCO[C@@H]1Cl | -1.08% (inactive) and -4.01% (inactive)
COC(C)(C)CCCC(C)C/C=C/C(C)=C/C(=O)OC(C)C (centres undefined) | -14.1% (inactive)
Nc1cccc(Cl)c1 | 7.3% (inactive) and -16.4% (inactive)
Cc1cc(O)ccc1Cl | 0.807% (inactive) and 6.83% (inactive)
C=CCN=C=S | 10.8% (inactive) and 0.847% (inactive)
Cc1ccc(O)c(C)c1 | -0.712% (inactive) and 11.3% (inactive)
O=[N+]([O-])c1ccc(Cl)c(Cl)c1 | -0.469% (inactive) and -6.92% (inactive)
CCNc1nc(Cl)nc(NC(C)C)n1 | -5.74% (inactive) and -1.44% (inactive)
O=[N+]([O-])c1cc([As](=O)(O)O)ccc1O | -21.2% (inactive) and 4.02% (inactive)
O=C(O)Cc1ccccc1 | -3.48% (inactive)
CC(C)c1cccc(C(C)C)c1O | -9.76% (inactive) and -27.6% (inactive)
CNC(=O)O/N=C/C(C)(C)SC | 5.2% (inactive) and 5.41% (inactive)
C=CC#N | 0.57% (inactive) and 1.17% (inactive)
Cc1cccc(N)c1 | 7.86% (inactive) and 1.47% (inactive) and 12% (inactive)
CN(C)NC(=O)CCC(=O)O | 4.6% (inactive) and 12.8% (active)
